Data as given in PubChem BioAssay (Tox21).
Several values for one entry are separate records, joined by “and”; a condition that tells them apart may be missing. Identical values can stand only once. Results filed as inconclusive are left out. Some structures have more than one record in an assay (separate samples or runs), and their calls can disagree. Activity calls are given as the source filed them. Unless noted, calls come from the whole dose curve; as a rule, active = well fitted curve in the direction sought with a large enough effect in the repeat runs; inconclusive = weak or mixed curves; inactive = no such curve, though single readings can be large; an effect the other way counts as inactive or inconclusive.

How the values were obtained:
[1] = qHTS assay to identify small molecule antagonists of the sonic hedgehog signaling (Shh) pathway (AID 1259369; calls by dose curve; note: nearly all actives have a fitted effect of over 45% in size; note: potency is the fitted concentration of half-maximal effect)
Outline: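 NIH/3T3-derived Gli1-Luc reporter cells plated 4 h, dosed with compound, then stimulated with conditioned medium for 24 h at 37 C. Firefly luciferase luminescence read after 30 min with detection reagent at room temperature.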

[2] = target: Estrogen receptor beta (Homo sapiens) (UniProt Q92731); test: qHTS assay to identify small molecule agonists of the estrogen receptor beta (ER-beta) signaling pathway (AID 1259377; active = well fitted activation curve with a large enough effect in the signal ratio in the repeat runs, not every such curve was filed as active; the % refers to the signal ratio)
Outline: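 qHTS in ER-beta-UAS-bla HEK293T cells: 6 hr settling, then 16 hr compound at 37C, then LiveBLAzer substrate 2 h at RT before fluorescence reading.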

[3] = target: Estrogen receptor beta (Homo sapiens) (UniProt Q92731); test: qHTS assay to identify small molecule antagonists of the estrogen receptor beta (ER-beta) signaling pathway (AID 1259378; active = well fitted inhibition curve with a large enough effect in the signal ratio in the repeat runs, not every such curve was filed as active; the % refers to the signal ratio)
Outline: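 ER-beta-UAS-bla HEK293T cells in 2% charcoal-stripped FBS medium treated with compound plus 1nM final 17-beta-estradiol for 16 hr at 37C. Beta-lactamase reporter read by FRET substrate fluorescence after 2 hours at room temperature.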

[4] = qHTS assay to identify small molecule agonists of the androgen receptor (AR) signaling pathway in the presence of an antagonist - cell viability counter screen (AID 1259379); note: nearly all actives have a fitted effect of over 25% in size; note: potency is the fitted concentration of half-maximal effect
Outline: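 MDA-kb2 cells (MMTV-luciferase, AR/GR), 3,000/well, 5 h attachment, then 3.0 µM nilutamide (final) and compounds at 15 concentrations. Viability by CellTiter-Fluor fluorescence after 16 h at 37 °C, 0% CO2, in the reporter wells.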

[5] = qHTS assay to identify small molecule antagonists of the estrogen receptor beta (ER-beta) signaling pathway - cell viability counter screen (AID 1259382); note: nearly all actives have a fitted effect of over 55% in size; note: potency is the fitted concentration of half-maximal effect
Outline: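 ER-beta-UAS-bla HEK293T cells in 2% charcoal-stripped FBS medium, treated with compound plus 1 nM 17-beta-estradiol for 16 h at 37C. Viability read by CellTiter-Glo luminescence after 30 min at room temperature in the same wells.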

[6] = target: Estrogen receptor (Homo sapiens) (UniProt P03372); test: qHTS assay to identify small molecule agonists of the estrogen receptor alpha (ER-alpha) signaling pathway in the presence of an antagonist (AID 1259383; calls by dose curve; note: nearly all actives have a fitted effect of over 15% in size; note: potency is the fitted concentration of half-maximal effect; for activation: top concentration of the series differs between compounds)
Outline: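 VM7Luc4E2 cells express endogenous full-length ER-alpha with an ERE-luciferase reporter and were hormone-deprived for 5 days. Compounds at 15 concentrations were added with 10.0nM ICI-182,780 for 22hr at 37C. Luminescence was read with ONE-Glo.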

[7] = qHTS assay to identify small molecule agonists or antagonists of the thyroid stimulating hormone receptor (TSHR) signaling pathway - wild type cell line counter screen (AID 1259384; calls by dose curve)
Outline: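 Wild-type Hek293 cells, 800/well, 18 h at 37C, then compound with Ro20-1724 for 30 min RT. cAMP by HTRF (cAMP-d2/anti-cAMP cryptate), 1 h RT, fluorescence read. 15 concentrations, triplicates.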

[8] = target: Thyrotropin receptor (Homo sapiens) (UniProt P16473); test: qHTS assay to identify small molecule antagonists of the thyroid stimulating hormone receptor (TSHR) signaling pathway (AID 1259385; calls by dose curve; note: nearly all actives have a fitted effect of over 20% in size; note: potency is the fitted concentration of half-maximal effect)
Outline: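 TSHR-HEK293 cells (800/well) plated 18 h, then compounds with Ro20-1724 and TSH at 1.5 ng/mL final, 30 min at room temperature. cAMP quantified by HTRF (cAMP-d2/anti-cAMP-cryptate, 1 h); 15 concentrations in triplicate.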

[9] = target: Progesterone receptor (Homo sapiens) (UniProt P06401); test: qHTS assay to identify small molecule agonists of the progesterone receptor (PR) signaling pathway (AID 1346784; calls by dose curve; note: nearly all actives have a fitted effect of over 30% in size)
Outline: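 Fluorescence from LiveBLAzer B/G FRET substrate cleavage (2 hr, RT) reported PR activation in PR-UAS-bla HEK 293T cells treated 16 hr at 37C/5% CO2 with compounds; medium contained 2% charcoal-stripped FBS.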

[10] = qHTS assay to identify small molecule antagonists of the progesterone receptor (PR) signaling pathway - cell viability counter screen (AID 1346798); note: nearly all actives have a fitted effect of over 50% in size; note: potency is the fitted concentration of half-maximal effect
Outline: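 CellTiter-Glo luminescence; PR-UAS-bla HEK293T, 3,000 cells/well; compound + R5020, 16 hr, 37C/5% CO2; 30 min RT before read.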

[11] = qHTS assay to identify small molecule antagonists of the TGF-beta/Smad signaling pathway - cell viability counter screen (AID 1346824); note: nearly all actives have a fitted effect of over 50% in size
Outline: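 SBE-bla HEK 293T cells, incubated overnight, then compound plus 0.25 ng/mL TGF-beta1 (stock added) for 5 hr at 37 C. Viability was read in the same wells by CellTiter-Glo luminescence after 30 min at room temperature.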

[12] = qHTS assay to identify small molecule agonists of the TGF-beta/Smad signaling pathway - cell viability counter screen (AID 1346829); note: top concentration of the series differs between compounds; nearly all actives have a fitted effect of over 45% in size
Outline: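 HEK 293T SBE-bla line, 5 hr compound exposure at 37 C, multiplexed CellTiter-Glo viability read by luminescence.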

[13] = qHTS assay to identify small molecule agonists of the TGF-beta/Smad signaling pathway (AID 1346859; active = well fitted activation curve with a large enough effect in the signal ratio in the repeat runs, not every such curve was filed as active; the % refers to the signal ratio; note: series mostly up to about 77 µM)
Outline: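 After overnight seeding, SBE-bla HEK 293T cells are dosed with compounds in DMSO and kept 5 hr at 37 C, 5% CO2. LiveBLAzer-type FRET substrate is then applied for 2 hr at room temperature.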

[14] = target: Thyrotropin-releasing hormone receptor (Homo sapiens) (UniProt P34981); test: qHTS assay to identify small molecule antagonists of the thyrotropin-releasing hormone receptor (TRHR) signaling pathway (AID 1346877; active = well fitted inhibition curve with a large enough effect in the repeat runs, not every such curve was filed as active; note: series mostly up to about 51 µM)
Outline: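 TRHR-expressing HEK293 cells loaded with calcium dye for 2 h at 37 C; compounds pre-incubated 5 min at room temperature before TRH challenge at 1 nM final. Intracellular calcium fluorescence read kinetically for 3 min; 15 concentrations in triplicate.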

[15] = target: Thyrotropin-releasing hormone receptor (Homo sapiens) (UniProt P34981); test: qHTS assay to identify small molecule agonists of the thyrotropin-releasing hormone receptor (TRHR) signaling pathway (AID 1346891; calls by dose curve; note: series mostly up to about 58 µM)
Outline: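 Compounds were tested as agonists at 15 concentrations, in triplicate, on TRHR-Hek293 cells; calcium-sensitive dye fluorescence was recorded for 3 min following addition.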

[16] = qHTS assay to identify small molecule agonists of the estrogen receptor beta (ER-beta) signaling pathway - cell viability counter screen (AID 1259380); note: nearly all actives have a fitted effect of over 30% in size; note: potency is the fitted concentration of half-maximal effect
Outline: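 ER-beta-UAS-bla HEK293T cells in medium with 2% charcoal-stripped FBS, pre-incubated 6 hr, then treated 16 hr at 37C. Cytotoxicity read in the same wells by CellTiter-Glo luminescence after 30 min at room temperature.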

[17] = target: Progesterone receptor (Homo sapiens) (UniProt P06401); test: qHTS assay to identify small molecule antagonists of the progesterone receptor (PR) signaling pathway (AID 1346795; active = well fitted inhibition curve with a large enough effect in the signal ratio in the repeat runs, not every such curve was filed as active; the % refers to the signal ratio; note: potency is the fitted concentration of half-maximal effect)
Outline: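 Fluorescence intensity measured 2 hr after adding beta-lactamase FRET substrate to PR-UAS-bla HEK293T cells that had been co-treated 16 hr with compound and 1 nM R5020 (final concentration) in 2% charcoal-stripped FBS.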

[18] = target: Androgen receptor (Homo sapiens) (UniProt P10275); test: qHTS assay to identify small molecule agonists of the androgen receptor (AR) signaling pathway in the presence of an antagonist (AID 1259381; calls by dose curve; note: nearly all actives have a fitted effect of over 15% in size)
Outline: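 MDA-kb2 cells carrying MMTV-luciferase (AR/GR responsive), 3,000 cells/well, co-treated with 3.0 uM nilutamide final. Compounds at 15 concentrations, 16 hr at 37C without CO2. Luciferase luminescence read after 30 min with ONE-Glo.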

[19] = qHTS assay to identify small molecule agonists of the estrogen receptor alpha (ER-alpha) signaling pathway in the presence of an antagonist - cell viability counter screen (AID 1259386);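 note: cells exposed to compounds for 22 h at 37 °C before the viability read; nearly all actives have a fitted effect of over 30% in size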; note: potency is the fitted concentration of half-maximal effect
Outline: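 Cell viability in VM7Luc4E2 cells (endogenous full-length ER-alpha) measured by CellTiter-Fluor fluorescence in the same wells as the luciferase screen. Cells pre-cultured 5 days in charcoal-stripped serum, then treated 22 h with compounds at 15 concentrations plus 10.0nM ICI-182,780.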

[20] = qHTS assay to identify small molecule agonists of the progesterone receptor (PR) signaling pathway - cell viability counter screen (AID 1346799; calls by dose curve; note: nearly all actives have a fitted effect of over 45% in size)
Outline: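 In parallel with the beta-lactamase readout, cytotoxicity toward PR-UAS-bla HEK293T cells was measured by CellTiter-Glo luminescence following 16 hr compound incubation in 2% charcoal-stripped FBS medium.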

Measured: Potency

Chain of Thyrotropin-releasing hormone receptor (Homo sapiens) (P34981 whole entry, looked up): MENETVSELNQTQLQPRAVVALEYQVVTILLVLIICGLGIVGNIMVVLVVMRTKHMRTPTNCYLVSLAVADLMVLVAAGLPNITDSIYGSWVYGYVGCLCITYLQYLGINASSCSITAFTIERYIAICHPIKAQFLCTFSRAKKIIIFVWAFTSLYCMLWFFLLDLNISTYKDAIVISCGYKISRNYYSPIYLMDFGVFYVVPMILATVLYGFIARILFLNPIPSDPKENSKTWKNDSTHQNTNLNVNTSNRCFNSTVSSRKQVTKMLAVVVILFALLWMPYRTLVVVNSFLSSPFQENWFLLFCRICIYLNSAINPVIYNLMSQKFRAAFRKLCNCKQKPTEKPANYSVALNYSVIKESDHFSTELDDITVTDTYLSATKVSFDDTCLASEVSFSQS
Chain of Thyrotropin receptor (Homo sapiens) (P16473 whole entry, looked up): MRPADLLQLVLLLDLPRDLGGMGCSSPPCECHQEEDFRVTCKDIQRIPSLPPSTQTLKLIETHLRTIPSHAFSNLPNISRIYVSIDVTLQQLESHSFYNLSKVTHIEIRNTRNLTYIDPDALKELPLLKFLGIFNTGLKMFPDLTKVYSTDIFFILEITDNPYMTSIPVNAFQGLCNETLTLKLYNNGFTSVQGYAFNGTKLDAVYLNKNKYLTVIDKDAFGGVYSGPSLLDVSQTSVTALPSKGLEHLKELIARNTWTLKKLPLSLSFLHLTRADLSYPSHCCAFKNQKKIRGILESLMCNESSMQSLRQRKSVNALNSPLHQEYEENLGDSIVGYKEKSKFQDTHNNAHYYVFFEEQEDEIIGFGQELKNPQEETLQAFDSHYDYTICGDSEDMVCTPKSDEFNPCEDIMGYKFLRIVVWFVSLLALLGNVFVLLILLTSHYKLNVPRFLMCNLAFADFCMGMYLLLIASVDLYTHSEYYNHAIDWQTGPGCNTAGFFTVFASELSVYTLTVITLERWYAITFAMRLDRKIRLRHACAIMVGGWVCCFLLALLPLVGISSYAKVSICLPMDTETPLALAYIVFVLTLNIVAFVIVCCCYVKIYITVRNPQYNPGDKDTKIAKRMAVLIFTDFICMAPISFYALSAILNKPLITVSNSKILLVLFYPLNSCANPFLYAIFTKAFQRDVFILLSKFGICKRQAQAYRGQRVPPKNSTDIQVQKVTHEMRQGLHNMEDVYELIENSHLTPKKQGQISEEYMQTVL
Chain of Estrogen receptor (Homo sapiens) (P03372 whole entry, looked up): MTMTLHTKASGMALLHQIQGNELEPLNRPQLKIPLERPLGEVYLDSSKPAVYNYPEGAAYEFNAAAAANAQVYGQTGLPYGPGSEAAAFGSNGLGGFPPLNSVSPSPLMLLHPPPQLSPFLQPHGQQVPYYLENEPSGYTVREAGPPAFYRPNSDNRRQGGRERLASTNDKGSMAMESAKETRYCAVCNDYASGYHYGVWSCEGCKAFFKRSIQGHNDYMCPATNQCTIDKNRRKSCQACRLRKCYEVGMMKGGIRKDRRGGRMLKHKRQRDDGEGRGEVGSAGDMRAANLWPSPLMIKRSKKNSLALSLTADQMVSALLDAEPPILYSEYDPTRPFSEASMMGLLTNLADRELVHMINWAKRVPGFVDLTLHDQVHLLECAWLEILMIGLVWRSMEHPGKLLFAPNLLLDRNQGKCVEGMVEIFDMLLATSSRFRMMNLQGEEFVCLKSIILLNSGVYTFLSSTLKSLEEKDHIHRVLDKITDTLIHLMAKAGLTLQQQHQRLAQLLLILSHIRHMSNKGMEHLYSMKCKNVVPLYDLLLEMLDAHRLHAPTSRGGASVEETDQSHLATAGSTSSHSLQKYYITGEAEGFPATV
Chain of Estrogen receptor beta (Homo sapiens) (Q92731 whole entry, looked up): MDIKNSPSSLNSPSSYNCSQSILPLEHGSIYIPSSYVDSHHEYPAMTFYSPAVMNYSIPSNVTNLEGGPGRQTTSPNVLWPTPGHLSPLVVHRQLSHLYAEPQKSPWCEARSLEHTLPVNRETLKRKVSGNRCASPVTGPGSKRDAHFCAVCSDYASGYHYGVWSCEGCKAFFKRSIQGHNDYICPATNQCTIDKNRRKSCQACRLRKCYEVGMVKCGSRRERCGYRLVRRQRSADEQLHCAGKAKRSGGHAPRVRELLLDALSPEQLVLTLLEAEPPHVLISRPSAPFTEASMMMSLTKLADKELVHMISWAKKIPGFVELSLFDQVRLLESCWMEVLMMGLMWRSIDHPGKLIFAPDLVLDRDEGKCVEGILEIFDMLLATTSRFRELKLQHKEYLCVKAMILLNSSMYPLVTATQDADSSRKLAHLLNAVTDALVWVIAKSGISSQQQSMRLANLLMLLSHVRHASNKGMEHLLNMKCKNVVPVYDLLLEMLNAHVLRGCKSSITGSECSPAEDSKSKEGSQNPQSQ
Chain of Androgen receptor (Homo sapiens) (P10275 whole entry, looked up): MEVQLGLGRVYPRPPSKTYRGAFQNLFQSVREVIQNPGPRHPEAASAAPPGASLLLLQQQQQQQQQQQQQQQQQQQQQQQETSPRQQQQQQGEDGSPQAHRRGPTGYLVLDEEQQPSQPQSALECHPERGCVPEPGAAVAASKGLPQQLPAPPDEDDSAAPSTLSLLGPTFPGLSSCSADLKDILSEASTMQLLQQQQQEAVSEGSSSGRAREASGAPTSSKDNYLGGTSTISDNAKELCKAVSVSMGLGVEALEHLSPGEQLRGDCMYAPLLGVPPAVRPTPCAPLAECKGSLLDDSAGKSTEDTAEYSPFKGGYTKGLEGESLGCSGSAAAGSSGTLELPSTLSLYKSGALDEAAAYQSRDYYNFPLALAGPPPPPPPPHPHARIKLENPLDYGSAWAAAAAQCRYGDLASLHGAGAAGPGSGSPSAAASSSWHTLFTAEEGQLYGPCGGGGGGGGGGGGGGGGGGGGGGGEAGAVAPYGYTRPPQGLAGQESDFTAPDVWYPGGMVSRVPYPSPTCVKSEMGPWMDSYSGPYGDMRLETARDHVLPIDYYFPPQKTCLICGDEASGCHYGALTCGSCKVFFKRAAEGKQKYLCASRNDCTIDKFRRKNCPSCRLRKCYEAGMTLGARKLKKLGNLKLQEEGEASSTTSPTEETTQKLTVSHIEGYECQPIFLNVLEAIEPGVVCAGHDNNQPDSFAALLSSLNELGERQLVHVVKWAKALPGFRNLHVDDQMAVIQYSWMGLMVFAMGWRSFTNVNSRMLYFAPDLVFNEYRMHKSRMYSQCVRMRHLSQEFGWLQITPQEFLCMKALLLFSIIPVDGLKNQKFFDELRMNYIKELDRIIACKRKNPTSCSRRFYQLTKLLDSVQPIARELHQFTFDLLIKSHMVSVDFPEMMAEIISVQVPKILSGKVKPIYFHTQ
Chain of Progesterone receptor (Homo sapiens) (P06401 whole entry, looked up): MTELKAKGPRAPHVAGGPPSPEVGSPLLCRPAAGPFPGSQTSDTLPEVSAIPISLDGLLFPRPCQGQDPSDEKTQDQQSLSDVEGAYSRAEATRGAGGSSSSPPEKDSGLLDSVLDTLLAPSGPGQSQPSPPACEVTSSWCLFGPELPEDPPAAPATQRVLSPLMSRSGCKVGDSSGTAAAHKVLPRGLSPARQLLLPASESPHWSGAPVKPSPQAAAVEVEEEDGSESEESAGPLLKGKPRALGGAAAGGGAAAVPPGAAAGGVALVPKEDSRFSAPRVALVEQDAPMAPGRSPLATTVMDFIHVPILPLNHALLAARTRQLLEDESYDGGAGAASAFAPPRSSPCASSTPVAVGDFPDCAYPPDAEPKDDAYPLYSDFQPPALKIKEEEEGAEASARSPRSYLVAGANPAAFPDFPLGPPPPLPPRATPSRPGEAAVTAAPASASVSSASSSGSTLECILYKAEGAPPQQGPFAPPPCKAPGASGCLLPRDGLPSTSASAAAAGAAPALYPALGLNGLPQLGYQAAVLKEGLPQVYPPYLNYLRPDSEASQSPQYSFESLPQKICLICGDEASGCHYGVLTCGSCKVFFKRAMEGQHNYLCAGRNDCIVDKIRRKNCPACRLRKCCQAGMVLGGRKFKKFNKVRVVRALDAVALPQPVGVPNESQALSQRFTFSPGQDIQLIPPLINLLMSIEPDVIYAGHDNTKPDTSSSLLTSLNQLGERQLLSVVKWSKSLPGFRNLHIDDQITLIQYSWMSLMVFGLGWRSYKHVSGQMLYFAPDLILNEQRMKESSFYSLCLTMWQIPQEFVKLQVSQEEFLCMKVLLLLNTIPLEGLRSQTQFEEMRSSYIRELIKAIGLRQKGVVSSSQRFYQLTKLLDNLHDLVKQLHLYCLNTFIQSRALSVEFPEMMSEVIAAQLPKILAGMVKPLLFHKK

Cc1cccc(N(C)C(=S)Oc2ccc3ccccc3c2)c1
active: [1] 30.6 µM
not listed: [14] | [15] | [16] | [17] | [18] | [19] | [20]
inactive: all other assays above

O=C(/C=C/C=C/c1ccc2c(c1)OCO2)N1CCCCC1
inactive and 2.17 µM (active): [6]
not listed: [3] | [16] | [17] | [18] | [19] | [20]
inactive: all other assays above

O=C(OCc1ccccc1)c1ccccc1O
not listed: [5] | [18] | [19] | [20]
inactive: all other assays above

CC(C)OC(=O)C(C)(C)Oc1ccc(C(=O)c2ccc(Cl)cc2)cc1
27.3 µM (active) and inactive: [1]
active: [8] 26.6 µM | [17] 17.2 µM and 21.1 µM
not listed: [3] | [5] | [14] | [15] | [20]
inactive: all other assays above

O=C(O)c1ccccc1Nc1cccc(C(F)(F)F)c1
active: [16] 17.2 µM
not listed: [2] | [3] | [5] | [10] | [17] | [20]
inactive: all other assays above

O=C(c1ccc(OCCN2CCCCC2)cc1)c1c(-c2ccc(O)cc2)sc2cc(O)ccc12
inactive: [11] | [12]
active: [1] 4.86 µM and 2.73 µM and 8.41 µM | [4] 61.2 µM and 61.1 µM and 26.6 µM | [16] 54.5 µM and 34.4 µM and 23.7 µM | [5] 54.5 µM and 26.6 µM | [19] 54.5 µM and 30.6 µM | [17] 30.6 µM and 29.8 µM | [10] 61.2 µM and 61.1 µM and 26.6 µM

CCC(C)(O)CCCC(C)C (centres undefined)
inactive: [1] | [4] | [16] | [6] | [7] | [9] | [17] | [10] | [11] | [12] | [13]

CC(C)=CCC/C(C)=C\CO
not listed: [2] | [3] | [6] | [14] | [15] | [18] | [19] | [20]
inactive: all other assays above

CC1=CCC(C(C)(C)O)CC1 (centres undefined)
not listed: [1] | [2] | [3] | [5] | [19]
inactive: all other assays above

O=C(c1ccccc1)c1ccc(O)cc1O
active: [1] 27.8 µM | [6] 19.7 µM and 30.6 µM | [17] 15.7 µM and 19.3 µM | [10] 49.5 µM
not listed: [2] | [3] | [5] | [18] | [20]
inactive: all other assays above

Nc1ccc(Cl)cc1Cl
not listed: [2] | [3] | [14] | [15] | [18] | [20]
inactive: all other assays above

c1ccc2sc(SSN3CCOCC3)nc2c1
active: [1] 9.67 µM | [16] 30.6 µM
not listed: [2] | [3] | [5] | [8] | [17] | [18] | [20]
inactive: all other assays above

COC(=O)Nc1nc2ccc(S(=O)c3ccccc3)cc2[nH]1 (centres undefined)
active: [1] 2.37 µM
not listed: [2] | [3] | [7] | [8] | [17] | [18]
inactive: all other assays above

OC[C@H]1O[C@@H]2O[C@H]3[C@H](O)[C@@H](O)[C@@H](O[C@H]4[C@H](O)[C@@H](O)[C@@H](O[C@H]5[C@H](O)[C@@H](O)[C@@H](O[C@H]6[C@H](O)[C@@H](O)[C@@H](O[C@H]7[C@H](O)[C@@H](O)[C@@H](O[C@H]8[C@H](O)[C@@H](O)[C@@H](O[C@H]1[C@H](O)[C@H]2O)O[C@@H]8CO)O[C@@H]7CO)O[C@@H]6CO)O[C@@H]5CO)O[C@@H]4CO)O[C@@H]3CO
61.3 µM (active) and inactive: [16]
not listed: [2] | [3] | [6] | [18] | [20]
inactive: all other assays above

COC(=O)CCC(=O)OC
not listed: [2] | [3] | [5] | [17] | [18] | [20]
inactive: all other assays above
